Data from PubChem BioAssay (NCI).
“And” between values parts separate entries of the source, which are not always exact repeats. Equal entries are not always repeated. Compounds without any hit were thinned out: in the full panel of roughly 83,000, 20% have a hit.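 Single-dose data. Exposure time 48 hours. Values below 10 considered active.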 The source made the active and inactive calls.

These compounds were tested on HCT-116 colon (assay: NCI-60 one-dose screen, 48 h (100 = growth as untreated, 0 = no growth, -100 = all killed)). Conditions: 10 µM unless noted.
Method: Growth inhibition of the HCT-116 human tumor cell line is measured as a screen for anti-cancer activity. Cells are grown in 96 well plates and exposed to the test compound for 48 hours. Compounds are tested at a single concentration, which is 10^-5 M for most compounds. The reported endpoint is percent growth (GI% or GIPRCNT), where numbers from 0 - 100% represent growth inhibition, and numbers from -100% - 0 represent cell death. For example, a value of 40 represents 60% growth inhibition. A value of 0 means no net growth occurred over the course of the experiment. A value of -40 indicates 40% of cells at the beginning of the experiment died by the end of the experiment. A value of -100 means all cells are dead at the end of the experiment.
NCI-60 Human Tumor Cell Lines Screen was performed using the standard one-dose NCI protocol, which is described in more detail at https://dtp.cancer.gov/discovery_development/nci-60/default.htm.
Compounds with GIPRCNT values below 10 were considered active. Activity score was based on GIPRCNT using the following formula: […]
Score is 0 for GIPRCNT values of 100 or above, 50 for GIPRCNT values of 0, and 100 for GIPRCNT values of -100.

**Q.** For `N#CC(=S)Nc1ccc(Cl)c(Cl)c1`, which growth is on record?
**A.** Its growth is 4.91% (active).

**Q.** `Clc1ccc(/C=C/c2ccc3ccccc3n2)cc1` was tested. Which growth did it give?
**A.** The growth was 18.5% (inactive) and 77% (inactive) and 63.4% (inactive).

**Q.** How did the growth turn out when `COc1ccc(-n2[nH]c3c(cnc4ccccc43)c2=O)cc1` was run?
**A.** The growth was 90.5% (inactive) and 95.1% (inactive).

**Q.** Which growth does the source give for `NC(=O)Cc1nc(O)cc(=O)[nH]1` here?
**A.** Its growth is 110% (inactive).

**Q.** How did the growth turn out when `Cc1c(O)nc(N)[nH]c1=O` was run?
**A.** The growth was 103% (inactive).

**Q.** Which growth does the source give for `COc1ccc([N+](=O)[O-])cc1OC` here?
**A.** Its growth is 96.5% (inactive) and 102% (inactive).

**Q.** With `COCCCNC1=C(C#N)C(=O)NC(c2cccs2)S1` (stereo not given) as the compound, how does the growth read?
**A.** The growth was 103% (inactive).

**Q.** With `COc1cc(NCCCCCNC(C)C)c2ncccc2c1` as the compound, how does the growth read?
**A.** The growth was 96.9% (inactive) and 90.3% (inactive).

**Q.** `NC1=NC(c2ccccc2)N=C(Nc2ccccc2)N1` (stereo not given) was tested. Which growth did it give?
**A.** The growth was 59.9% (inactive) and 44.6% (inactive).

**Q.** For `S=c1nn[nH]n1C1CCCCC1`, which growth is on record?
**A.** The growth was 101% (inactive).

**Q.** `CCNC1=CC(=O)c2ncccc2C1=O` was tested. Which growth did it give?
**A.** The growth was 2.73% (active).

**Q.** `CCOC(=O)C(N)Cc1cc(I)c(O)c(I)c1` (stereo not given) was tested. Which growth did it give?
**A.** Its growth is 110% (inactive) and 95.3% (inactive).

**Q.** With `CCOCCC(=O)O` as the compound, how does the growth read?
**A.** Its growth is 97.3% (inactive).

**Q.** With `COc1ccc(/C=N/Nc2nc3ccccc3s2)cc1` as the compound, how does the growth read?
**A.** Its growth is 83.3% (inactive).

**Q.** For `O=C1C2=C(Nc3cc(Cl)ccc3N2)OC1c1c[nH]c2ccc(COc3ccccc3)cc12` (stereo not given), which growth is on record?
**A.** The growth was 72.4% (inactive).

**Q.** For `CN(C)C(=S)N(C)C`, which growth is on record?
**A.** The growth was 99.3% (inactive).

**Q.** How did the growth turn out when `CCN(CC)Cc1cc2[nH]c3c4ccc(Cl)cc4ncc3c2cc1OC` was run?
**A.** The growth was -3.8% (active) and 7.95% (active).

**Q.** `Cc1cc2nc3ccc(=[N+](C)C)cc-3sc2cc1N` was tested. Which growth did it give?
**A.** Its growth is -22.8% (active) and 4.49% (active).

**Q.** With `Cc1nc(Nc2ccc(Cl)cc2)c2cnn(-c3ccccc3)c2n1` as the compound, how does the growth read?
**A.** The growth was 101% (inactive).

**Q.** For `CC(C)(C(=O)c1cccnc1)c1cccnc1`, which growth is on record?
**A.** The growth was 108% (inactive) and 111% (inactive).

**Q.** How did the growth turn out when `O=c1[nH]c(=O)c2[nH]c(=O)[nH]c2[nH]1` was run?
**A.** Its growth is 94.6% (inactive).

**Q.** With `COc1cc2c(cc1O)C(=O)CCCC2` as the compound, how does the growth read?
**A.** The growth was 99.2% (inactive).

**Q.** Which growth does the source give for `OCCCc1ccccc1` here?
**A.** Its growth is 99.5% (inactive).

**Q.** With `Cc1ccc(S(=O)(=O)n2ccnc2)cc1` as the compound, how does the growth read?
**A.** Its growth is 98% (inactive).

**Q.** Which growth does the source give for `C(#CCN1CCOCC1)CCCN1CCOCC1` here?
**A.** Its growth is 105% (inactive) and 107% (inactive).

**Q.** For `COc1cc(C2c3cc4c(cc3C(OC(=O)C[n+]3ccccc3)C3COC(=O)C23)OCO4)cc(OC)c1OC` (stereo not given), which growth is on record?
**A.** The growth was 5.09% (active).

**Q.** How did the growth turn out when `O=C1c2ccccc2C(c2ccccc2)C1c1ccccc1` (stereo not given) was run?
**A.** Its growth is 79.3% (inactive).

**Q.** For `N=c1sc2ccccc2n1CC(=O)O`, which growth is on record?
**A.** The growth was 95.7% (inactive).

**Q.** With `CC1CCC(=O)N1c1ccc(N)cc1` (stereo not given) as the compound, how does the growth read?
**A.** Its growth is 101% (inactive).

**Q.** With `Cc1ccc([N+](=O)[O-])cc1Br` as the compound, how does the growth read?
**A.** The growth was 90.8% (inactive).

**Q.** With `CCOC(C)=N` as the compound, how does the growth read?
**A.** The growth was 95.1% (inactive).

**Q.** Which growth does the source give for `CCCC(=O)Oc1ccc(CC)cc1` here?
**A.** The growth was 101% (inactive).

**Q.** How did the growth turn out when `O=C(/C=C/C=C/c1ccc2c(c1)OCO2)N1CCCCC1` was run?
**A.** The growth was 103% (inactive) and 98.1% (inactive).

**Q.** `Nc1[nH][nH]c(=O)c1N=Nc1ccccc1` was tested. Which growth did it give?
**A.** The growth was 104% (inactive) and 102% (inactive).

**Q.** `O=C(O)C#Cc1ccc(Cl)cc1` was tested. Which growth did it give?
**A.** The growth was 102% (inactive).

**Q.** With `C(=N\OCCc1ccccc1)/c1ccccn1` as the compound, how does the growth read?
**A.** The growth was 112% (inactive) and 102% (inactive).

**Q.** Which growth does the source give for `Cc1cc(Cl)nc(Nc2ccccc2)n1` here?
**A.** The growth was 93.1% (inactive).

**Q.** With `CCCC(=O)Oc1ccc2ccccc2c1` as the compound, how does the growth read?
**A.** The growth was 101% (inactive).

**Q.** With `COc1ccc(/C=C/C(=O)O)cc1OC` as the compound, how does the growth read?
**A.** The growth was 99.5% (inactive) and 105% (inactive).

**Q.** Which growth does the source give for `CC(=O)Oc1cc(C)c(OC(C)=O)c(C)c1C` here?
**A.** Its growth is 112% (inactive).
